Assay results from PubChem BioAssay.
Where “and” joins values, the source holds several entries; their conditions need not be identical. Equal entries are not always repeated. Results filed as inconclusive are left out. Calls of active or inactive are those of the source. Unless noted, no cut-off is given here; in the data, nearly all actives have AC50 up to about 30 µM.

Tests used:
[1] = liver-stage malaria parasite growth inhibition, primary screen, cell-based, HepG2, luciferase luminescence, HepG2 viability (AID 624349; in the data active = parasite load remaining mostly below about 12%, no sharp cut-off; inactive = mostly above about 10%;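 note: 100% = mean of DMSO negative control wells on the same plate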); conditions: P. berghei liver stage in HepG2, luciferase luminescence, concentration not given here; parasite load remaining: stronger effect = lower value; viability: measured here: HepG2 viability without parasites
[2] = stimulators of nuclear beta-catenin in C2C12, primary screen, imaging, WNT3A-conditioned medium, mouse C2C12, NPC library (AID 1117326; in the data active = nuclear beta-catenin stimulation mostly above about 4.2%, no sharp cut-off; inactive = mostly below about 10%); conditions: stronger effect = higher value
[3] = stimulators of insulin release from INS-1E, primary screen, cell-based, 5 mM glucose, NPC library (AID 1117329;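 active = compound raises insulin release from rat beta cells at 5 mM glucose, no numeric limit stated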); conditions: rat INS-1E insulin secretion, at 10 µM, stronger effect = higher value
[4] = growth inhibition of GSK3B-pretreated HCT116 cells – cell-based, CellTiter-Glo, 0.2 to 20 µM (AID 1117336;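 active = compounds lowering colon cancer cell viability after pretreatment blocking the GSK3B kinase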); conditions: HCT116 viability after GSK3B inhibitor, at 20 µM, stronger effect = higher value
[5] = inhibition of endothelial tube formation, primary screen, imaging, VEGF stimulated, CD31 staining, tube area, NPC library (AID 1117340;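 active = compound that reduces growth-factor-driven endothelial tube area in a mixed cell culture, no cutoff stated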); conditions: VEGF-stimulated ADSC/ECFC co-culture, at 10 µM, stronger effect = higher value
[6] = glucagon-like peptide 1 release enhancers, primary assay, NCI-H716 cell line, NPC library (AID 1117341;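 active = compound raises GLP1 secretion from the human gut endocrine cells, with no numeric limit stated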); conditions: NCI-H716 cells, at 10 µM, stronger effect = higher value
[7] = HCT116 colon cancer cell growth inhibition, primary screen, CellTiter-Glo luminescence, NPC library (AID 1117342;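 active = compounds that lower survival of HCT116 colon cancer cells in the luminescence readout, no numeric limit stated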); conditions: at 20 µM (top of the series)
[8] = CellTiter-Glo luminescent readout of SW480 viability loss, NPC library primary (AID 1117343;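 active = compounds that lower viability of the colon cancer cells in the luminescence readout, with no numeric limit stated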); conditions: CellTiter-Glo luminescence; at 20 µM (top of the series) unless noted
[9] = decreased DLD-1 cellular survival, CellTiter-Glo luminescent readout, NPC compound collection, primary HTS (AID 1117346;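 active = compounds that lower survival of DLD-1 colon cancer cells in the luminescence readout, no cutoff given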); conditions: DLD-1 viability, CellTiter-Glo luminescence; at 20 µM (top of the series)
[10] = growth inhibition of DIPG glioma cells, dose response, cell-based, JHH-DIPG-1, MIPE4.0, CellTiter-Glo, qHTS (AID 1347062; cut-off not given, nearly all actives have AC50 up to about 27 µM;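 for AC50: cells exposed to compound for two days before readout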); conditions: JHH-DIPG-1 viability, CellTiter-Glo ATP luminescence
[11] = SU-DIPG-VI glioma cell viability, MIPE4.0 library, CellTiter-Glo luminescence, qHTS (AID 1347066); conditions: CellTiter-Glo ATP luminescence;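 note: cells exposed to compound for 48 hours before readout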
[12] = JHH-DIPG-1 glioma cell viability, MIPE5.0 library, CellTiter-Glo luminescence, qHTS (AID 1347067; cut-off not given, nearly all actives have AC50 up to about 26 µM;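 note: cells exposed to compound for 48 hours before readout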); conditions: JHH-DIPG-1 glioma viability, CellTiter-Glo ATP luminescence
[13] = SU-DIPG-XXV glioma cell viability, MIPE5.0 library, qHTS (AID 1347068; cut-off not given, nearly all actives have IC50 up to about 30 µM)
[14] = sensitizers of A549 cells to miR-34 induction, primary screen, imaging, A549 dox-inducible miR-34, nuclei and caspase counts (AID 1347080;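 active = compounds whose cell count with miR-34 switched on is under 0.7 times the count with it off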); conditions: A549 miR-34 inducible, Hoechst nuclei count, 48 h
[15] = survival rescue of mitochondrial mutant cells in low glucose, primary screen, MELAS cybrids, Rieske KO mouse fibroblasts, CellTiter-Glo (AID 1508586;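 active = mean z-score across replicates of 1.96 or higher in either the MELAS or the Rieske mutant cell line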;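 note: z relative to plate mean and SD of compound and empty wells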)
[16] = viability rescue of complex I mutant cybrids, primary screen, cell-based, galactose medium, ATP luminescence (AID 1645843;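 active = z-score of at least 1.8 in each of two replicates, scored against plate mean and spread of sample wells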;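 note: positive z means more ATP and so rescue of galactose-driven cybrid death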); conditions: complex I mutant cybrid cells, 72 h, stronger effect = higher value
[17] = growth inhibition of DIPG glioma cells, dose response, cell-based, SU-DIPG-IV, MIPE4.0, CellTiter-Glo, qHTS (AID 1347063); conditions: SU-DIPG-IV viability, CellTiter-Glo ATP luminescence;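 note: compound exposure lasted 48 hours before the viability readout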
[18] = viability loss in pontine glioma line – cell-based, SU-DIPG-XXV, MIPE5.0, CellTiter-Glo, qHTS, dose response (AID 1347065; cut-off not given, nearly all actives have AC50 up to about 26 µM;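 note: cells exposed to compound for 48 hours before ATP readout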); conditions: CellTiter-Glo ATP luminescence
[19] = phospholipid biosynthesis inhibitors in animal cells, primary screen, cell-based, LOPAC library, screen 4 (AID 1347384; call rule not given here); conditions: phospholipid biosynthesis inhibition screen, at 10 µM
[20] = ovarian cancer cell viability with rucaparib, profiling panel, oncology-focused library, rucaparib conditional (AID 1508598;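 active = normalized viability below 100% at a tested concentration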); conditions: patient-derived ovarian cancer cells, CellTiter-Glo viability, 144 h, stronger effect = lower value
[21] = stronger effect = lower value, cell number ratio, induced over uninduced
[22] = measured here: relative caspase fold change +Dox/-Dox
[23] = measured here: total cells with miR-34 induction, stronger effect = lower value
[24] = measured here: total cells without miR-34 induction
[25] = MELAS cybrid survival, CellTiter-Glo 48 h, stronger effect = higher value
[26] = Rieske KO mouse fibroblast survival, CellTiter-Glo 72 h

Cc1c(C)c2c(c(C)c1O)CCC(C)(COc1ccc(CC3SC(=O)NC3=O)cc1)O2 (stereo not given)
5600 and 12700 and 9040: cell count [14, 24]
active: viability decrease [4] 88.4% | tube area decrease [5] 99.4% | inhibition of viability [7] 55.4% | viability decrease (inhibition) [8] 110% | viability decrease (inhibition) [9] 101%
0.891 and 4.13 and 1.35: fold change [14, 22]
inactive: parasite load remaining [1] 65.9% and 36.4% | nuclear beta-catenin stimulation ([2]; at 10 µM) 1.2% | insulin secretion stimulation [3] 1.4% | GLP1 secretion stimulation [6] 11.9% | outcome [10] | outcome [11] | outcome [12] | outcome [13] | fold change [14, 21] 1.09 and 0.933 and 0.824 | z-score [15, 25] -0.456 and 0.16 | z-score [16] 0.175
0.0968 and -0.894: z-score [15, 26]
6090 and 11900 and 7450: cell count [14, 23]
207% and 95%: viability [1]
10.4%: nuclear beta-catenin stimulation ([2]; stimulation, at 2 µM)

CCCS(=O)c1ccc2nc(NC(=O)OC)[nH]c2c1 (stereo not given)
inactive: parasite load remaining [1] 34.6% | nuclear beta-catenin stimulation ([2]; at 10 µM) 4.7% | insulin secretion stimulation [3] 0.2% | tube area decrease [5] 20.1% | GLP1 secretion stimulation [6] 0.6% | viability decrease (inhibition) [9] 29.6% | outcome [12] | outcome [13] | fold change [14, 21] 0.922 and 0.972 | z-score [15, 25] -0.274 and -0.499 | z-score [16] 0.54
active: viability decrease [4] 71.2% | inhibition of viability [7] 65.2% | viability decrease (inhibition) [8] 87.9% | AC50 [17] 14.8 µM | AC50 [18] 23.5 µM
-1.8%: nuclear beta-catenin stimulation ([2]; stimulation, at 2 µM)
0.419 and -0.334: z-score [15, 26]
7350 and 6760: cell count [14, 24]
6780 and 6570: cell count [14, 23]
0.991 and 1.16: fold change [14, 22]
83%: viability [1]

CN1C[C@H]2c3ccccc3Oc3ccc(Cl)cc3[C@@H]2C1
-0.7%: nuclear beta-catenin stimulation ([2]; stimulation, at 2 µM)
0.408: z-score [15, 26]
active: viability decrease (inhibition) [8] 80.6%
inactive: nuclear beta-catenin stimulation ([2]; at 10 µM) 0.7% | insulin secretion stimulation [3] 9% | viability decrease [4] 30.4% | tube area decrease [5] 28.3% | GLP1 secretion stimulation [6] 4.4% | inhibition of viability [7] 39.3% | viability decrease (inhibition) [9] 34.3% | outcome [10] | outcome [17] | outcome [11] | z-score [15, 25] 0.874

O[C@@H](CNC[C@H](O)[C@H]1CCc2cc(F)ccc2O1)[C@@H]1CCc2cc(F)ccc2O1
active: viability decrease [4] 108% | tube area decrease [5] 60.9% | inhibition of viability [7] 112% | viability decrease (inhibition) [8] 130% | viability decrease (inhibition) [9] 101% | AC50 [17] 20.9 µM
inactive: nuclear beta-catenin stimulation ([2]; at 10 µM) 8.6% | insulin secretion stimulation [3] 2.75% | GLP1 secretion stimulation [6] 5.8%
-2.1%: nuclear beta-catenin stimulation ([2]; stimulation, at 2 µM)

CCOC(=O)Nc1ccc(NCc2ccc(F)cc2)nc1N
2.4%: nuclear beta-catenin stimulation ([2]; stimulation, at 2 µM)
inactive: nuclear beta-catenin stimulation ([2]; at 10 µM) 0.2% | insulin secretion stimulation [3] 1.9% | viability decrease [4] 5.6% | tube area decrease [5] -7.5% | GLP1 secretion stimulation [6] -1.1% | inhibition of viability [7] 18.8% | viability decrease (inhibition) [8] 1.7% | viability decrease (inhibition) [9] 8.6% | outcome [17] | outcome [11] | outcome [12] | fold change [14, 21] 1.05 and 0.965 | outcome [19] | z-score [15, 25] -0.196 | z-score [16] 1.55
0.797 and 0.68: fold change [14, 22]
-0.17: z-score [15, 26]
10200 and 8110: cell count [14, 23]
9760 and 8410: cell count [14, 24]

NC(=O)Cc1cccc(C(=O)c2ccccc2)c1N
0.903: fold change [14, 22]
2.6%: nuclear beta-catenin stimulation ([2]; stimulation, at 2 µM)
-0.195: z-score [15, 26]
7400: cell count [14, 23]
8200: cell count [14, 24]
inactive: nuclear beta-catenin stimulation ([2]; at 10 µM) 3% | insulin secretion stimulation [3] -0.1% | viability decrease [4] 4.9% | tube area decrease [5] 12.4% | GLP1 secretion stimulation [6] -1.1% | inhibition of viability [7] -6.03% | viability decrease (inhibition) [8] -28.7% | viability decrease (inhibition) [9] 6.9% | outcome [10] | outcome [17] | outcome [11] | fold change [14, 21] 0.902 | z-score [15, 25] -0.418

C=CCc1cc(OC)c(O)c(C(=O)NCCO)c1
0.662: fold change [14, 22]
8720: cell count [14, 23]
9220: cell count [14, 24]
inactive: nuclear beta-catenin stimulation ([2]; at 10 µM) 1.7% | insulin secretion stimulation [3] -0.7% | viability decrease [4] -4.9% | tube area decrease [5] 4.3% | GLP1 secretion stimulation [6] 0.4% | inhibition of viability [7] -7.7% | viability decrease (inhibition) [8] 33.7% | viability decrease (inhibition) [9] 1.9% | outcome [10] | outcome [17] | outcome [11] | fold change [14, 21] 0.947 | z-score [15, 25] -0.166
0.363: z-score [15, 26]
2.4%: nuclear beta-catenin stimulation ([2]; stimulation, at 2 µM)

O=C(O)c1c(Cl)c(Cl)c(Cl)c(Cl)c1-c1c2cc(I)c(=O)c(I)c-2oc2c(I)c(O)c(I)cc12
-0.6%: nuclear beta-catenin stimulation ([2]; stimulation, at 2 µM)
active: viability decrease [4] 96.7% | inhibition of viability [7] 91.6% | viability decrease (inhibition) [8] 90.7% | viability decrease (inhibition) [9] 73.4% | AC50 [18] 3.32 µM | AC50 [12] 8.33 µM
inactive: nuclear beta-catenin stimulation ([2]; at 10 µM) -2.4% | insulin secretion stimulation [3] -1.2% | tube area decrease [5] 23.9% | GLP1 secretion stimulation [6] -4.3%

C#Cc1cccc(Nc2ncnc3cc(OCCOC)c(OCCOC)cc23)c1
4550: cell count [14, 23]
2.01 (active) and 0.197: z-score [15, 25]
active: viability decrease [4] 72.1% | inhibition of viability [7] 59.4% | viability decrease (inhibition) [9] 83.4% | AC50 [10] 7.43 µM | AC50 [17] 7.43 µM | AC50 [18] 7.42 µM | viability ([20]; at 0.000305 µM, OCI-P5x cells, without rucaparib) 93.6% | viability ([20]; at 0.00122 µM, OCI-P5x cells, without rucaparib) 96.4%
168%: viability [1]
-0.8%: nuclear beta-catenin stimulation ([2]; stimulation, at 2 µM)
inactive: parasite load remaining [1] 380% | nuclear beta-catenin stimulation ([2]; at 10 µM) 1.3% | insulin secretion stimulation [3] 1.8% | tube area decrease [5] -49.7% | GLP1 secretion stimulation [6] 1.7% | viability decrease (inhibition) [8] 34.2% | fold change [14, 21] 0.807 | viability ([20]; at 0.000305 µM, OCI-C5x cells, with rucaparib 10 µM, 100% = cells with rucaparib alone) 108% | viability ([20]; at 0.000305 µM, OCI-C5x cells, without rucaparib) 109% | viability ([20]; at 0.000305 µM, OCI-P5x cells, with rucaparib 20 µM, 100% = cells with rucaparib alone) 121% | viability ([20]; at 0.00122 µM, OCI-C5x cells, with rucaparib 10 µM, 100% = cells with rucaparib alone) 105% | viability ([20]; at 0.00122 µM, OCI-C5x cells, without rucaparib) 109% | viability ([20]; at 0.00122 µM, OCI-P5x cells, with rucaparib 20 µM, 100% = cells with rucaparib alone) 142% | viability ([20]; at 0.00488 µM, OCI-C5x cells, with rucaparib 10 µM, 100% = cells with rucaparib alone) 109% | viability ([20]; at 0.00488 µM, OCI-C5x cells, without rucaparib) 104%
1.12: fold change [14, 22]
5640: cell count [14, 24]
-0.563 and 2.07: z-score [15, 26]
